Among the data in PubChem BioAssay AID1234 (University of Pittsburgh Molecular Library Screening Center, 2008) are EC50 and activation values, retold here.

This is one part of the list. Active and inactive are the calls of the source.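 The calls were made as follows: active = EC50 under a set limit for hydrogen peroxide production with the reducing agent DTT present; inactive = the rest.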

The nature of the assay: compounds producing H2O2 with reducing agent – biochemical, 10-point concentration response, NIH library profiling, artefact control for MLSCN library redox annotation, dose response (AID 1234). The note with it: DTT-dependent redox cycling H2O2, phenol red-HRP absorbance; activation: H2O2 generation, at 50 µM, stronger effect = higher value.

With `CCOC(=O)c1c(C)[nH]c2c1-c1ccccc1C(=O)C2=O`, the 50% effective concentration (EC50) was 0.43 µM (active) and the activation is 129%.
